Results from PubChem BioAssay (EPA / NIEHS).
Values joined by “and” are separate entries in the source; they are usually repeats but may differ in a detail not shown here. Identical values can stand only once. Some structures have more than one record in an assay (separate samples or runs), and their calls can disagree. Active and inactive are the calls of the source. The calls were made as follows: active = hit-call score of the fitted dose curve at least 0.9, where 1 is the maximum; inactive = score below 0.9.

Key:
[1] = BSK_hDFCGF_Proliferation: Cell Proliferation Assessment in the BioMAP Diversity Plus: hDFCGF Assay (AID 2283059); settings: primary human foreskin fibroblasts;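 also: curves fitted for both rise and fall of signal versus DMSO baseline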
Outline: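 This proliferation readout used SRB total-protein staining of human foreskin fibroblasts […], normalized to DMSO with bidirectional curve fitting.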

[2] = read-out: Macrophage colony-stimulating factor (MCSF), CSF1 (gene 1435); test: BSK_hDFCGF_MCSF: BioMAP Diversity Plus: hDFCGF Assay for Macrophage colony-stimulating factor (MCSF) Biomarker Activity (AID 2283060); settings: primary human foreskin fibroblasts; actives raise or lower the signal
Outline: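 Human foreskin fibroblast primary cultures; M-CSF measured by ELISA 24 hours after chemical dosing. Bidirectional fitting relative to DMSO, with overt cytotoxicity tracked by parallel SRB total-protein staining (0.1% SRB, 10% TCA fixation, 560 nm).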

[3] = BSK_hDFCGF_SRB: Viability Assessment in the BioMAP Diversity Plus: hDFCGF Assay (AID 2283061); settings: primary human foreskin fibroblasts;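 also: cells exposed to compound for 24 h before the read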
Outline: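 Human foreskin fibroblasts in 96-well plates were treated 24 h. Total protein was measured by 0.1% SRB staining after 10% TCA fixation, read at 560 nm. Data were fitted bidirectionally against DMSO.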

[4] = read-out: TIMP metallopeptidase inhibitor 1 (TIMP1), TIMP1 (gene 7076); test: BSK_hDFCGF_TIMP1: BioMAP Diversity Plus: hDFCGF Assay for TIMP metallopeptidase inhibitor 1 (TIMP1) Biomarker Activity (AID 2283062); settings: primary human foreskin fibroblasts; actives raise or lower the signal
Outline: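 Human foreskin fibroblast primary cultures dosed for 24 h; secreted/surface TIMP-1 quantified by ELISA. Bidirectional curve fitting against DMSO baseline; cytotoxicity tracked in parallel cultures by SRB total-protein staining.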

[5] = read-out: Monokine induced gamma interferon (MIG), CXCL9 (gene 4283); test: BSK_hDFCGF_MIG: BioMAP Diversity Plus: hDFCGF Assay for Monokine induced gamma interferon (MIG) Biomarker Activity (AID 2283063); settings: primary human foreskin fibroblasts; actives raise or lower the signal
Outline: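 MIG/CXCL9 measured by ELISA 24 h after dosing primary human skin fibroblasts. Activity fitted in both directions against DMSO controls. Cytotoxicity was checked in parallel cultures by SRB staining read at 560 nm.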

[6] = read-out: Matrix Metallopeptidase 1 (MMP1), MMP1 (gene 4312); test: BSK_hDFCGF_MMP1: BioMAP Diversity Plus: hDFCGF Assay for Matrix Metallopeptidase 1 (MMP1) Biomarker Activity (AID 2283064); settings: primary human foreskin fibroblasts; actives raise or lower the signal
Outline: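 ELISA read-out of MMP1 from human foreskin fibroblasts (primary skin cells), 24 h post-dose. Gain or loss of signal was fitted bidirectionally versus DMSO negative control; cytotoxicity was checked by SRB in parallel cultures.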

[7] = read-out: Vascular cell adhesion molecule 1 (VCAM1), VCAM1 (gene 7412); test: BSK_hDFCGF_VCAM1: BioMAP Diversity Plus: hDFCGF Assay for Vascular cell adhesion molecule 1 (VCAM1) Biomarker Activity (AID 2283065); settings: primary human foreskin fibroblasts; actives raise or lower the signal;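 as to AC50: VCAM-1 protein level quantified by ELISA after 24 h chemical exposure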
Outline: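 Human foreskin fibroblast primary cells dosed with chemical, VCAM-1 measured by ELISA at 24 h. Bidirectional curve fitting relative to DMSO as negative control/baseline.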

[8] = read-out: Plasminogen activator inhibitor-1 (PAI1), SERPINE1 (gene 5054); test: BSK_hDFCGF_PAI1: BioMAP Diversity Plus: hDFCGF Assay for Plasminogen activator inhibitor-1 (PAI1) Biomarker Activity (AID 2283066); settings: primary human foreskin fibroblasts; actives raise or lower the signal
Outline: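 Human skin fibroblast cultures receive chemical for 24 h before PAI-1 is measured by ELISA; signal changes are fitted bidirectionally against DMSO-treated wells.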

[9] = read-out: Intercellular Adhesion Molecule 1 (ICAM1), ICAM1 (gene 3383); test: BSK_KF3CT_ICAM1: BioMAP Diversity Plus: KF3CT Assay for Intercellular Adhesion Molecule 1 (ICAM1) Biomarker Activity (AID 2283067); settings: primary human keratinocytes with fibroblasts; actives raise or lower the signal
Outline: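 Human keratinocyte–foreskin fibroblast co-culture was treated for 24 h. Cell-surface ICAM-1 was quantified by ELISA, fitted bidirectionally relative to DMSO. Cytotoxicity was checked in parallel cultures by SRB total-protein staining.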

[10] = read-out: Interferon-gamma inducible Protein 10 (IP10), CXCL10 (gene 3627); test: BSK_KF3CT_IP10: BioMAP Diversity Plus: KF3CT Assay for Interferon-gamma inducible Protein 10 (IP10) Biomarker Activity (AID 2283068); settings: primary human keratinocytes with fibroblasts; actives raise or lower the signal
Outline: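 Signal is secreted/surface IP-10 by ELISA in a human primary skin co-culture of keratinocytes and foreskin fibroblasts, taken 24 h post-dosing; DMSO served as negative control.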

Measured: AC50

CCOc1ccc(C(C)(C)COCc2cccc(Oc3ccccc3)c2)cc1
active: [2] 2.26 µM
inactive: [1] | [3] | [4] | [5] | [6] | [7] | [8] | [9] | [10]

CCOP(=S)(OCC)SCSCC
inactive: [1] | [2] | [3] | [4] | [5] | [6] | [7] | [8] | [9] | [10]

O=C(O)C(F)(F)C(F)(F)C(=O)O
active: [1] 0.22 µM | [5] 14.1 µM
inactive: [1] | [3] | [4] | [5] | [6] | [7] | [8] | [9] | [10]

CCC1(c2ccccc2)C(=O)N=C(O)NC1=O (stereo not drawn)
inactive: [1] | [2] | [3] | [4] | [5] | [6] | [7] | [8] | [9] | [10]

CC(C)(C)c1ccccc1OP(=O)(Oc1ccccc1)Oc1ccccc1
active: [1] 15.6 µM | [2] 20 µM | [3] 25 µM | [4] 20 µM | [7] 20 µM
inactive: [5] | [6] | [8] | [9] | [10]

CCOP(=S)(NC(C)C)Oc1ccccc1C(=O)OC(C)C (stereo not drawn)
inactive: [1] | [2] | [3] | [4] | [5] | [6] | [7] | [9] | [10]
active: [8] 0.257 µM

N#Cc1c(-c2ccc(Cl)cc2)[nH]c(C(F)(F)F)c1Br
inactive: [6] | [9]
active: [1] 0.731 µM | [2] 0.0566 µM | [3] 3.97 µM | [4] 6.18 µM | [5] 20 µM | [7] 2.9 µM | [8] 0.39 µM | [10] 8 µM

Cc1ccc(N)cc1N
inactive: [1] | [2] | [3] | [4] | [5] | [6] | [7] | [8] | [9] | [10]

CCOP(=S)(OCC)SCS(=O)(=O)CC
inactive: [1] | [2] | [3] | [4] | [5] | [6] | [7] | [8] | [9] | [10]

COP(=O)(CCC(=O)NCO)OC
inactive: [1] | [2] | [3] | [4] | [5] | [6] | [7] | [8] | [9] | [10]

ClC1=C(Cl)C2(Cl)C3C(Cl)C(Cl)CC3C1(Cl)C2(Cl)Cl (stereo not drawn)
active: [1] 6.97 µM | [2] 5.82 µM | [3] 7.71 µM | [4] 8.69 µM | [5] 9.26 µM | [6] 10.1 µM | [7] 5.47 µM | [8] 10.3 µM | [9] 31.9 µM | [10] 16.1 µM

COC(=O)C(F)(F)C(F)(F)OC(F)(C(F)(F)F)C(F)(F)OC(F)=C(F)F (stereo not drawn)
active: [1] 5.81 µM | [7] 2.13 µM and 2.85 µM
inactive: [1] | [2] | [3] | [4] | [5] | [6] | [8] | [9] | [10]

COP(=O)(O)OC
inactive: [1] | [2] | [3] | [4] | [5] | [6] | [7] | [8] | [9] | [10]

CC(C)Nc1ccc(Nc2ccccc2)cc1
active: [1] 0.464 µM | [2] 6.38 µM | [3] 6.01 µM | [4] 6.56 µM | [5] 6.46 µM | [6] 11.4 µM | [7] 2.21 µM | [8] 7.9 µM | [9] 20 µM | [10] 32.7 µM

O=C(O)C(F)(F)OC(F)(F)C(F)(F)OC(F)(F)C(=O)O
inactive: [1] | [2] | [3] | [4] | [5] | [6] | [7] | [8] | [9] | [10]

CCCN(CCC)c1c([N+](=O)[O-])cc(C(C)C)cc1[N+](=O)[O-]
active: [1] 13.3 µM | [2] 6.75 µM | [3] 13.9 µM | [5] 9.44 µM | [7] 14.3 µM | [8] 20 µM
inactive: [4] | [6] | [9] | [10]

O=P(OCC(Br)CBr)(OCC(Br)CBr)OCC(Br)CBr (stereo not drawn)
active: [10] 26.2 µM
inactive: [1] | [2] | [3] | [4] | [5] | [6] | [7] | [8] | [9]

CCOP(=S)(Oc1ccc([N+](=O)[O-])cc1)c1ccccc1 (stereo not drawn)
inactive: [3] | [4] | [5] | [6] | [9] | [10]
active: [1] 6.37 µM | [2] 7.24 µM | [7] 7.62 µM | [8] 3.35 µM

O=P1(N(CCCl)CCCl)NCCCO1 (stereo not drawn)
inactive: [1] | [2] | [3] | [4] | [5] | [6] | [7] | [8] | [9] | [10]

CC(Cl)CN(C)C (stereo not drawn)
inactive: [1] | [2] | [3] | [4] | [5] | [6] | [7] | [8] | [9] | [10]

C=CC(=O)OCC(F)(F)C(F)F
inactive: [3] | [6] | [8] | [9] | [10]
active: [1] 30 µM and 39.7 µM | [2] 22.8 µM and 23 µM | [4] 30 µM and 31.7 µM | [5] 36.7 µM and 38.4 µM | [6] 4.6 µM | [7] 20 µM and 11.1 µM

CSC(C)(C)C=NO
inactive: [1] | [2] | [3] | [4] | [5] | [6] | [7] | [8] | [9] | [10]

c1cc2c3c(cccc3c1)CC2
inactive: [1] | [2] | [3] | [4] | [5] | [6] | [7] | [8] | [9] | [10]

COP(N)(=S)OC
inactive: [1] | [2] | [3] | [4] | [5] | [6] | [7] | [8] | [9] | [10]

CN(C)C(=O)Cl
inactive: [1] | [2] | [3] | [4] | [5] | [6] | [7] | [8] | [9] | [10]

OCC(F)(F)OC(F)(F)C(F)(F)OC(F)(F)C(F)(F)OC(F)(F)F
active: [1] 11.6 µM and 15.8 µM | [5] 16 µM and 14.7 µM | [7] 19.3 µM | [9] 48.3 µM and 46.3 µM | [10] 53.8 µM and 53.2 µM
inactive: [2] | [3] | [4] | [6] | [7] | [8]

CCCCc1ccccc1
inactive: [1] | [2] | [3] | [4] | [5] | [6] | [7] | [8] | [9] | [10]

O=[N+]([O-])c1ccc(Cl)c(Cl)c1
inactive: [1] | [3] | [4] | [5] | [6] | [7] | [8] | [9] | [10]

ClC(Cl)c1ccccc1
inactive: [1] | [2] | [3] | [4] | [5] | [6] | [7] | [8] | [9] | [10]

CCOS(=O)(=O)OCC
inactive: [1] | [3] | [4] | [5] | [6] | [7] | [8] | [9] | [10]

Nc1ccc2ccccc2c1
inactive: [1] | [2] | [3] | [4] | [5] | [6] | [7] | [8] | [9] | [10]

CCC(C)(C)c1ccc(O)cc1
inactive: [1] | [2] | [3] | [4] | [5] | [6] | [7] | [8] | [9] | [10]

c1ccc2c(c1)Nc1ccccc1S2
inactive: [3] | [4] | [5] | [6] | [9] | [10]
active: [1] 30.4 µM | [2] 9.32 µM | [7] 20 µM | [8] 29.4 µM

Cc1c([N+](=O)[O-])cc2c(c1[N+](=O)[O-])C(C)(C)CC2(C)C
active: [1] 20 µM
inactive: [3] | [4] | [5] | [6] | [7] | [8] | [9] | [10]

CC(O)C(F)(F)C(F)(F)F (stereo not drawn)
inactive: [1] | [3] | [4] | [5] | [6] | [7] | [8] | [9] | [10]

CCOP(=S)(OCC)SCSc1ccc(Cl)cc1
active: [2] 14.4 µM | [7] 3.97 µM
inactive: [1] | [3] | [4] | [5] | [6] | [8] | [9] | [10]

CCCCCCCc1ccc(O)cc1
active: [1] 13.5 µM | [3] 30 µM | [4] 32.5 µM | [5] 28.5 µM | [6] 33.6 µM | [7] 20.7 µM | [8] 30.3 µM | [9] 33.3 µM | [10] 29 µM

Cc1cccc(N)c1
inactive: [3] | [4] | [5] | [6] | [7] | [8] | [9] | [10]
active: [1] 0.148 µM

C=CC(=O)OCC(CC)(COC(=O)C=C)COC(=O)C=C
active: [1] 0.795 µM | [2] 2.11 µM | [3] 1.32 µM | [4] 1.11 µM | [5] 1.4 µM | [6] 3.85 µM | [7] 1.07 µM | [8] 1.08 µM | [9] 2.16 µM | [10] 3.17 µM
